Reference: PubChem BioAssay (NCATS)
Where “and” joins values, the source holds several entries; their conditions need not be identical. Identical values can stand only once. Values without a mark were called inactive. Records with an inconclusive call do not appear. Entries that show only a call come without a potency. Calls of active or inactive are those of the source. Calls come from the whole dose curve; as a rule, active = well fitted curve in the direction sought with a large enough effect; inconclusive = small, poorly fitted or top-dose-only effect, or another doubt; inactive = no such curve, though single readings can be large; an effect the other way counts as inactive or inconclusive.

Assays:
[1] = Cell Viability - Renal Proximal Tubule (AID 545); conditions: renal proximal tubule cells viability, primary cells of rat origin; at 91.7 µM (top of the series); note: nearly all actives have a fitted effect of over 40% in size
Method in brief: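 Rat renal proximal tubule primary cells, 1000/well, exposed to compounds for 40 hr at 37 °C in complete medium; cellular ATP read by CellTiter-Glo luminescence. AC50 from concentration-response fitted with standard Hill equation.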

[2] = Cellular Toxicity (caspase-3) Jurkat (AID 655); conditions: Jurkat caspase-3 activation, luminescence, DMSO = 0%, tamoxifen = 100%; at 92.2 µM (top of the series);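 note: cells exposed to compound for 16 h at 37 °C before reading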
Method in brief: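 Jurkat cells (5000/well) in complete medium exposed 16 h at 37 C; caspase-3/7 activity read by Caspase-Glo luminescence after 20 min at room temperature. Normalized to DMSO and 100 uM tamoxifen; AC50 from Hill fits.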

[3] = Cell Viability - LYMP2-001 (AID 921); note: nearly all actives have a fitted effect of over 70% in size
Method in brief: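 Human lymphoblastoid LYMP2-001 cells, 2500 per well, in complete medium, treated 24 h at 37 C. Viability from cellular ATP by CellTiter-Glo luminescence; AC50 from Hill-equation fits of qHTS concentration-response.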

[4] = MultiTox-Fluor Cytotoxicity Assay - LYMP1-002 - Live Cells (AID 955);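 note: cells exposed to compound for 16 hours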
Method in brief: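 Read-out is live-cell protease activity (cell-permeant GF-AFC substrate, fluorescence Ex/Em=405/510), where a decrease indicates acute toxicity. Human lymphoblastoid cells were treated 16 hours at 37 C in a concentration series, and AC50 values came from standard Hill modelling.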

[5] = MultiTox-Fluor Cytotoxicity Assay - LYMP1-003 - Dead Cells (AID 961); note: nearly all actives have a fitted effect of over 70% in size
Method in brief: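 LYMP1-003 lymphoblastoid, 2500 cells/well, 5 hr settle then 16 hr cpd at 37 C; MultiTox-Fluor reagent 60 min RT; Ex/Em 485/520 dead-cell signal; norm. DMSO = 0%, 15 uM tetraoctylammonium bromide = 100%; Hill AC50.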

[6] = Cell Viability - LYMP1-003 - Assay at 24 hr (AID 963)
Method in brief: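 Cells seeded at 2500/well, 5 hr at 37 C; compounds added; 24 hr at 37 C; CellTiter-Glo added, 30 min room temperature; luminescence read. Decrease in ATP taken as cytotoxicity, AC50 from Hill modelling.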

[7] = Cell Viability - LYMP2-003 (AID 965);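 note: cells exposed to compounds for 24 h before reading; nearly all actives have a fitted effect of over 50% in size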
Method in brief: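 Human lymphoblastoid LYMP2-003 cells, 2500/well, exposed to compounds for 24 h at 37 C in complete medium. Viability read as intracellular ATP by CellTiter-Glo luminescence; AC50 from Hill-equation fits of qHTS concentration-response data.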

[8] = Cell Viability - LYMP2-005 (AID 967)
Method in brief: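 Human lymphoblastoid LYMP2-005 cells, 2,500 per well in complete medium, rested 5 h at 37C then compound-treated 24 h at 37C. Intracellular ATP read by CellTiter-Glo luminescence after 30 min at room temperature; AC50 from Hill-equation fits of concentration-response data.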

[9] = Cell Viability - LYMP2-021 (AID 974);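 note: compound exposure lasts 24 hours at 37 °C; nearly all actives have a fitted effect of over 55% in size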
Method in brief: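 Plate 2500 lymphoblastoid cells per well and incubate 5 hr at 37 C. Add compounds over a concentration range and incubate 24 hr at 37 C. Add CellTiter-Glo, wait 30 min at room temperature, read luminescence.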

[10] = Cell Viability - LYMP2-023 (AID 975);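 note: cellular ATP measured by luciferase luminescence as viability proxy; nearly all actives have a fitted effect of over 55% in size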
Method in brief: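 2500 cells/well, 5 hr 37 C; cpd 24 hr 37 C; CellTiter-Glo, 30 min RT; luminescence. qHTS conc-response, Hill fit -> AC50. Pos ctrl tetraoctylammonium bromide.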

[11] = Cell Viability - LYMP2-025 (AID 976)
Method in brief: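 Seed 2500 LYMP2-025 cells/well; 5 hr at 37 C; add compound; 24 hr at 37 C; add CellTiter-Glo; 30 min RT; read luminescence. AC50 from Hill-modelled concentration-response.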

[12] = Cell Viability - LYMP2-002 (AID 977);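 note: compound exposure lasted 24 h at 37 °C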
Method in brief: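 Human lymphoblastoid LYMP2-002 cells, 2500 per well, exposed to compounds for 24 h at 37 C in complete medium; viability read as intracellular ATP by CellTiter-Glo luminescence, AC50 from Hill fits.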

[13] = Cell Viability - LYMP2-006 (AID 978); note: nearly all actives have a fitted effect of over 60% in size; note: potency is the fitted concentration of half-maximal effect
Method in brief: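 Human lymphoblastoid cells (LYMP2-006), 2500/well in complete medium, were treated with compound for 24 hr at 37 C. Cellular ATP was read by CellTiter-Glo luminescence after 30 min, and AC50 values came from Hill-equation fits of concentration-response data.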

[14] = Cell Viability - LYMP2-014 (AID 983); note: nearly all actives have a fitted effect of over 50% in size
Method in brief: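 Luminescent ATP signal (CellTiter-Glo, 30 min at room temperature) serves as the viability read-out after 24 hr compound exposure at 37 C. Cells were seeded at 2500 per well and settled 5 hr beforehand.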

[15] = Cell Viability - LYMP2-026 (AID 989); note: nearly all actives have a fitted effect of over 50% in size
Method in brief: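 Luminescent ATP signal (CellTiter-Glo, 30 min room temperature) measures viable lymphoblastoid cells after 24 hr compound treatment at 37 C. Decreased ATP reflects acute toxicity; AC50 values come from Hill-equation modeling.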

[16] = Cell Viability - LYMP1-002 - Assay at 24 hr (AID 993)
Method in brief: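 Cells plated 2500/well, 5 hr 37 C; compounds added, 24 hr 37 C; CellTiter-Glo added, 30 min RT; luminescence read. Tetraoctylammonium bromide positive control. Hill-equation AC50.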

[17] = Cell Viability - LYMP1-002 - Assay at 40 hr (AID 994); note: nearly all actives have a fitted effect of over 60% in size
Method in brief: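 Luminescent ATP signal served as the viability readout, with decreases taken as toxicity. Cells were treated with compounds across a concentration range for 40 hours at 37 C, and AC50 values came from standard Hill modeling.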

[18] = Cell Viability - LYMP2-009 (AID 968); note: nearly all actives have a fitted effect of over 55% in size
[19] = Cell Viability - LYMP2-015 (AID 971); note: nearly all actives have a fitted effect of over 55% in size
Method in brief: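 Luminescent ATP read-out (CellTiter-Glo) served as the viability measure after lymphoblastoid cells were exposed to compounds for 24 hours at 37 C. Concentration-response data were fitted with the Hill equation to give AC50.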

[20] = Cell Viability - LYMP2-008 (AID 980); note: nearly all actives have a fitted effect of over 60% in size
Method in brief: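 qHTS, human lymphoblastoid line, 2500 cells/well; 5 hr preincubation, 24 hr compound, 37 C. CellTiter-Glo ATP luminescence. AC50 via Hill equation. Tetraoctylammonium bromide positive control.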

| Structure (SMILES) | activity change, negative = cytotoxicity [1] | caspase-3 activation [2] | Potency [3] | Potency [4] | Potency [5] | Potency [6] | Potency [7] | Potency [8] | Potency [9] | Potency [10] | Potency [11] | Potency [12] | Potency [13] | Potency [14] | Potency [15] | Potency [16] | Potency [17] | Potency [18] | Potency [19] | Potency [20] |
| --- | --- | --- | --- | --- | --- | --- | --- | --- | --- | --- | --- | --- | --- | --- | --- | --- | --- | --- | --- | --- |
| O=C1c2ccccc2C(=O)C1c1ccc2ccccc2n1 | -13.3% | -10.4% | inactive | inactive | inactive | inactive | inactive | inactive | inactive | inactive | inactive | inactive | 39.8 µM (active) | inactive | inactive | inactive | inactive | – | – | – |
| c1ccccc1 | 3.93% and -11% | 0.593% and 0.461% | inactive | inactive | inactive | inactive | inactive | inactive | inactive | inactive | inactive | inactive | inactive | inactive | inactive | inactive | inactive | inactive | inactive | inactive |
| CCCCC(CC)CN (configuration not stated) | -8.31% and 1.31% | -1.36% and 1.48% | inactive | inactive | inactive | inactive | inactive | inactive | inactive | inactive | inactive | inactive | inactive | inactive | inactive | inactive | inactive | inactive | inactive | inactive |
| CCO | -3.41% | -0.073% | inactive | inactive | inactive | inactive | inactive | inactive | inactive | inactive | inactive | inactive | inactive | inactive | inactive | inactive | inactive | inactive | inactive | inactive |
| O=C(O)c1ccc(O)cc1O | -3.65% and 5.93% | -0.639% and 0.659% | inactive | inactive | inactive | inactive | inactive | inactive | inactive | inactive | inactive | inactive | inactive | inactive | inactive | inactive | inactive | inactive | inactive | inactive |
| Cc1ccc(N)c([N+](=O)[O-])c1 | 4.17% | -0.471% | inactive | inactive | inactive | inactive | inactive | inactive | inactive | inactive | inactive | inactive | inactive | inactive | inactive | inactive | inactive | inactive | inactive | inactive |
| COc1c2ccoc2cc2oc(=O)ccc12 | -16.3% | -0.404% | inactive | inactive | inactive | inactive | inactive | inactive | inactive | inactive | inactive | inactive | inactive | inactive | inactive | inactive | inactive | inactive | inactive | inactive |
| Cc1ccc([N+](=O)[O-])c(C)c1 | -0.903% | 0.882% | inactive | inactive | inactive | inactive | inactive | inactive | inactive | inactive | inactive | inactive | inactive | inactive | inactive | inactive | inactive | inactive | inactive | inactive |
| Clc1cc(Cl)c(Cl)cc1Cl | -8.1% | 2.8% | inactive | inactive | inactive | inactive | inactive | inactive | inactive | inactive | inactive | inactive | inactive | inactive | inactive | inactive | inactive | inactive | inactive | inactive |
| Clc1cc(Cl)c(Cl)c(Cl)c1Cl | -5.98% | 1.31% | inactive | inactive | inactive | inactive | inactive | inactive | inactive | inactive | inactive | inactive | inactive | inactive | inactive | inactive | inactive | inactive | inactive | inactive |
| CN(C)CCCCCCN(C)C | -0.404% | -2.92% | inactive | inactive | inactive | inactive | inactive | inactive | inactive | inactive | inactive | inactive | inactive | inactive | inactive | inactive | inactive | inactive | inactive | inactive |
| CC(C)=CCCC(C)CCO (configuration not stated) | -2.53% | 2.37% | inactive | inactive | inactive | inactive | inactive | inactive | inactive | inactive | inactive | inactive | inactive | inactive | inactive | inactive | inactive | inactive | inactive | inactive |
| COCC(=O)O | -6.52% | 0.941% | inactive | inactive | inactive | inactive | inactive | inactive | inactive | inactive | inactive | inactive | inactive | inactive | inactive | inactive | inactive | inactive | inactive | inactive |
